The values below come from PubChem BioAssay AID1508602 (The Scripps Research Institute Molecular Screening Center, 2020).

Each structure is given as a SMILES string. Among all 650,000 compounds or so, about 6,800 (1%) were called active. The entries come from a sample that favours actives as a whole. A number with no mark means an inactive call. No stated cut-off is given here; in the data, active means activation above about 4.9%; inactive means the rest.

The target in this assay is G-protein coupled receptor 151 (Homo sapiens) (UniProt Q8TDV0). Briefly: activates the human receptor GPR151, primary screen, cell-based, PathHunter beta-arrestin, luminescence (AID 1508602).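 Further: 0% = median of compound wells and 100% = cells with positive control.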 Conditions: PathHunter beta-arrestin GPR151 cells, at 11.2 µM, stronger effect = higher value.
Sequence of G-protein coupled receptor 151 (Homo sapiens) (Q8TDV0 whole entry, looked up): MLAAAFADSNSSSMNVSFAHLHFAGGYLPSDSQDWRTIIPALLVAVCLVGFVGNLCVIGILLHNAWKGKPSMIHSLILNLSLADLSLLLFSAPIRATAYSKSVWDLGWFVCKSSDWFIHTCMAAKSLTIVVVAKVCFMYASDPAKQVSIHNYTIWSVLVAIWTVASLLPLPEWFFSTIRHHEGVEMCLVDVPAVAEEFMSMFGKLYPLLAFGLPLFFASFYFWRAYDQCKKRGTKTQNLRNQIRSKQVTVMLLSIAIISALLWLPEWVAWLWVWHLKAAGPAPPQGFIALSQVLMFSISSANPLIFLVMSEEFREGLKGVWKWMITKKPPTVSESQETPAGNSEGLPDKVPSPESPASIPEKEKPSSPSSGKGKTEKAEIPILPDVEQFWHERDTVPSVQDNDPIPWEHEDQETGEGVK
With `O=C(Cc1ccc(Cl)cc1)NCc1nnnn1C1CCCCC1`, the activation is -1.64%. Regarding `Cc1ccc(C(=O)COC(=O)c2ccc3nc(-c4ccccc4)c(-c4ccccc4)nc3c2)cc1`, the activation was -0.519%. As to `COC1(C(F)(F)F)NC(=O)N(c2ccccc2)C1=O` (stereo not drawn), the activation is -1.06%. For `O=C(c1ccccc1)N1CCN(C2CC(=O)N(c3cc(Cl)cc(Cl)c3)C2=O)CC1` (stereo not drawn) the value was -0.358%; for `COc1ccc(N2CCN(c3nc(Nc4ccc(C)c(Cl)c4)nc(N4CCCC4)n3)CC2)cc1`, -0.777%.

For the molecule `O=C(CN1C(=O)CCC1=O)NC(c1ccccc1)c1ccccc1`, the activation was -0.973%. Turning to `CCCCn1c(N)c(N(CC(C)C)C(=O)CCC(=O)O)c(=O)[nH]c1=O`, the activation is -0.868%.

On to `CC1=C(C(=O)Nc2cccc(F)c2)C(c2ccccn2)C2=C(CCCC2=O)N1` (stereo not drawn), for which the activation was 4.99% (active). `Cc1cc(N2CCOCC2)ccc1C=C1C(=O)c2ccccc2C1=O`: the activation was 5.28% (active). For `O=C(Nc1ccccc1[N+](=O)[O-])c1ccc2ccccc2n1` the value was 0.441%. As to `C=CCn1c(SCC(=O)NCc2ccco2)nc2sc3c(c2c1=O)CCC(C)C3` (stereo not drawn), the activation was -1.7%. For `Cc1ccccc1-n1c(C)cn2c3c(=O)n(CC(N)=O)c(=O)n(C)c3nc12` the value was 0.26%; for `Cc1nn(C)c(C)c1-c1nc2ncnc(NCCO)c2[nH]1`, 7.4% (active); for `Cn1c(CNc2ccc(F)cc2)c(C#N)c2ccccc21`, 0.294%. In the case of `COCCn1c(C)cc(C(=O)CSc2nnc(-c3ccccc3)o2)c1C`, the activation is 9.35% (active). For `Cc1cccc(NC(=O)COc2ccc([N+](=O)[O-])cc2)c1`, the activation is 0.0864%. In the case of `O=C(Nc1ccc(NC(=O)c2cccnc2Cl)cc1)c1ccco1`, the activation was 0.162%. Consider `CCOc1ccc(CCn2c(-c3ccccc3)cn3c4c(=O)n(C)c(=O)n(C)c4nc23)cc1OCC`, for which the activation was 0.226%. Take `CC(=O)c1c(C)[nH]c(C(=O)CN2CCN(C(=O)c3ccccc3)CC2)c1C`: the activation is 0.331%.

Take `Cc1cc2nc(-c3cccc(NC(=O)COc4ccc(Br)cc4)c3)oc2cc1C`: the activation was -0.225%. With `C=C(C)Cn1c(N2CCN(CCO)CC2)nc2c1c(=O)[nH]c(=O)n2C`, the activation was -0.406%.

Regarding `O=C(/C=C/c1ccccc1)c1ccc(O[C@@H]2O[C@H](CO)[C@@H](O)[C@H](O)[C@H]2O)cc1O`, the activation was 0.684%.

On to `c1cnc(Nc2nc(NCc3cccnc3)c3ncn(C4CCCCC4)c3n2)nc1`, for which the activation was -0.529%. Regarding `Cc1sc2nc(CN(C(=O)C3CC3)C3CCCC3)[nH]c(=O)c2c1C`, the activation was 0.605%. As for `CC[n+]1cc(C)ccc1/C=C/c1ccc(N(C)C)cc1`, the activation was 5.25% (active).

For `COCC(=O)Nc1c(I)c(C(=O)NCC(O)CO)c(I)c(C(=O)N(C)CC(O)CO)c1I` (stereo not drawn), the activation is 6.28% (active). `Cc1ccc(N(CC(=O)N/N=C/c2ccc(C)c(C)c2C)S(C)(=O)=O)cc1`: the activation is 0.882%.

Regarding `CCOCCc1nnc(NC(=O)CC(C)(C)C)s1`, the activation is -0.508%.

Turning to `C=CCc1ccccc1OCCN1CCNCC1`, the activation was 5.95% (active). `COc1ccccc1C(=O)N/C(=C/c1ccc2c(c1)OCO2)C(=O)N1CCCCC1`: the activation is 0.0614%. With `Brc1ccc(-c2cc(-c3ccccc3)c3cc(Br)ccc3n2)cc1`, the activation is 1.18%. `CCN(CC)c1ccc(CN2C[C@@H](NCc3ccc4ccccc4c3)C[C@H]2C(=O)NC)cc1`: the activation is 0.619%. As to `Cc1ccc2cc(C#N)c(SCCO)nc2c1`, the activation was 6.39% (active). For `Cc1ccc(CNC(=O)CCCCCn2c(SCc3cc(=O)n4ccccc4n3)nc3ccsc3c2=O)cc1` the value was 1.39%. `COc1cc(-c2cncc(-c3cccc(C(=O)NCCN(C)C)c3)n2)cc(OC)c1OC`: the activation is -0.823%. `Cc1[nH]c2ccccc2c1/C=N/NC(=O)/C(=C/c1ccccc1O)NC(=O)c1ccccc1`: the activation was -5.34%. `CN(C)c1ccc(NC(=O)c2ccc([N+](=O)[O-])cc2)c2ccccc12`: the activation is 2.25%. Consider `Cc1ccc(S(=O)(=O)c2nnn3c2nc(NCc2ccco2)c2ccccc23)cc1`, for which the activation is -0.413%.

On to `CCOC(=O)c1sc(NC(=O)C(C)Sc2nnc(CNC(=O)c3ccc(OC)cc3)n2Cc2ccccc2)c(C(=O)OCC)c1C` (stereo not drawn), for which the activation was -1.72%. Regarding `COc1ccc(-c2nc3cc(Cl)ccc3c(=O)o2)cc1OC`, the activation is -0.243%. As for `CC(C)c1ccc(NC(=O)/C=C/c2ccccc2Cl)cc1`, the activation is 1.13%. `CCOC(=O)C1=C(C)N(c2ccc(C)cc2)C(=O)/C1=C\c1ccc(OC)cc1`: the activation is -0.542%. For `CNC(=O)c1c(NC(=O)c2ccccc2F)sc2c1CCC(C(C)(C)C)C2` (stereo not drawn) the value was 2.94%. Regarding `COc1ccc(OCC(=O)NCC(F)(F)F)c([N+](=O)[O-])c1`, the activation is 1.07%.

For the molecule `C=CCc1cccc(/C=N/NC(=O)CCC(=O)Nc2ccc(Br)cc2)c1O`, the activation is 7.12% (active).

For the molecule `CCOc1ccc(-c2nn(-c3ccccc3)cc2C2C(C(=O)OCc3ccccc3)=C(C)NC(C)=C2C(=O)OCc2ccccc2)cc1`, the activation was 1.89%. As to `COc1ccc(OC)c(CNC(=O)c2cc3c(C)nc4ccccc4c3o2)c1`, the activation is 0.296%. For the molecule `N=c1c(C(=O)NCc2cccnc2)cc2c(=O)n3ccccc3nc2n1CCO`, the activation is 1.18%.

Take `CCOc1ccccc1-c1cc(C(=O)N2CCOCC2)c2ccccc2n1`: the activation was 13.1% (active). For the molecule `COCCN1C(=O)CC(CC(=O)NCc2nc3ccccc3[nH]2)(c2ccccc2C)C1=O` (stereo not drawn), the activation is 6.75% (active). Regarding `O=C1CC(N2CCN(c3ccc(Cl)cc3)CC2)C(=O)N1c1ccc(Cl)c(Cl)c1` (stereo not drawn), the activation is -0.621%. Turning to `O=C(Nc1ccc(F)c(F)c1)c1ccc(N2CC3CC(C2)c2cccc(=O)n2C3)c(NC(=O)c2ccc(Br)o2)c1` (stereo not drawn), the activation was 2.62%. On to `Cc1ccc(C(C)C)c(OCCN2CCNCC2)c1`, for which the activation was 0.889%.

Take `CCCN(CCC)C(=O)c1cc2cccc(OC)c2oc1=O`: the activation was 2.62%. For `Cc1cnc(CN(C)C(=O)CC2(c3ccccc3C)CC(=O)N(CCN(C)C)C2=O)[nH]1` (stereo not drawn) the value was 1.18%. Turning to `COc1cccc(/C=N/N=C2/NC(=O)CS2)c1O`, the activation was -1.32%. As to `CC1CCN(CC(=O)Nc2ccccc2Cl)CC1`, the activation was 20.2% (active). `COCCNC(=S)N1CCN(c2ncccn2)CC1`: the activation is -1.93%.
